We go through 13 compounds from PubChem BioAssay AID1645872 (National Center for Advancing Translational Sciences (NCATS), 2021).

Inconclusive results are not listed. Values without a mark were called inactive. Calls of active or inactive are those of the source. The call rests on the fitted dose curve; in most records, active means well fitted inhibition curve with a large enough effect; inconclusive means small, poorly fitted or top-dose-only effect; inactive means flat fitted curve, though single readings scatter. Numbered stars: 1 amine (or outer) side, 2 acyl side, 3 side chain; on linkers, the order of the positions; unused ones are H or OH. Peptide text beside a SMILES is read from it. CO = O=C([*:1])[*:2]

Chain of Papain (Carica papaya) (P00784 whole entry, looked up): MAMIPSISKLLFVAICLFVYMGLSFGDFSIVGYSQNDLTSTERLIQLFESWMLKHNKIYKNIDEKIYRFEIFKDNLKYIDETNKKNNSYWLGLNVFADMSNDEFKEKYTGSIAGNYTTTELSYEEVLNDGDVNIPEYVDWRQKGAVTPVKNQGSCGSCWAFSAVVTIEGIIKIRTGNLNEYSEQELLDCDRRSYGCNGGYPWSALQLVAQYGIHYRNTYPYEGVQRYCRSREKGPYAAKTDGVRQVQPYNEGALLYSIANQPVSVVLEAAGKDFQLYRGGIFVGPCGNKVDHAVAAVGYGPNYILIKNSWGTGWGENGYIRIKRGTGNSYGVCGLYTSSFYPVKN

For this assay, the target named is Papain (Carica papaya) (UniProt P00784). In words: Confirmatory qHTS assay for inhibitors of the protease papain. As to conditions: papain Z-FR-AMC cleavage, fluorescence; series mostly up to 49.8 µM; activity, negative = inhibition: at the top concentration. The text has this:
Principal Investigator: Sam Michael National Center for Advancing Translational Sciences, National Institutes of Health, Rockville, MD Current high-throughput screening (HTS) assay validation is often a manual process, though this can be enhanced by design-of-experiment approaches. An artificial intelligence-driven (AI/ML) assay optimization was developed as part of the NCATS A Specialized Platform for Innovative Research Exploration (ASPIRE) Initiative to accelerate preclinical drug discovery. We describe the development of an autonomous Cloud-based computational driven assay optimization system using the Kebotix adaptive optimization algorithm. The Kebotix Bayesian optimization algorithm identify and test the global optimum of the full 294 design-of-experiment (DOE) with a high optimization probability > 95%, and achieved a five-fold reduction in costs for reagents and lab supplies and HTE run-time. The proposed algorithm found suitable conditions for optimal assay performance. A cell-free assay for papain protease activity was chosen for proof-of-concept. This assay was ideal because its low cost and suitable for large amount of experiments, and previous NCATS experience would allow for historical comparisons. […] Described herein is the results of the papain qHTS assay.
PROTOCOL TABLE SEQUENCE No. (e.g., 1, 2, 3, etc.); PARAMETER (e.g., Cells, Incubation, Reagent, etc.); VALUE and DESCRIPTION. 1; Reagent; 3 uL; 4/3x Enzyme solution (working concentration of 5 nM) or 3 uL buffer 2; Compounds; 17 nL; library compounds and controls (working concentration of 169 nM - […]) 3; Time; 15 min; room temperature incubation 4; Reagent; 1 uL; 4x 2 uM Z-FR-AMC substrate 5; Centrifugation; 1000 rpm; 15 sec centrigure 6; Detection; Fluorescence Read 1; ViewLux plate reader 7; Time; 10 min; room temperature incubation 8; Detection; Fluorescence Read 2; ViewLux plate reader NOTES (numbers refer to Sequence numbers above; values are from representative experiments) 1; Dispense 3 uL of [4/3x] 5 nM Papain-buffer solution in medium-binding black solid-bottom Greiner plates (789176-F); columns 1-2 and […]. Dispense 3 uL of assay buffer (100 mM Na-acetate pH 5.5, 5 mM DL-Cysteine, 0.01% Tween20) to columns 3 and 4. 2; Compounds are single pin-transferred (17 nL) for a final concentration range of 0.664 nM - 39.2 uM. 3; Room temperature incubation. 4; Dispense 1 uL of [4x] 2 uM Z-FR-AMC substrate solution into the assay plate, columns 1 - 48. 5; Centrifuge the assay plate to remove bubbles. 6; Initial fluorescence signal (Read 1) is obtained using the ViewLux plate reader (PerkinElmer) equipped with a 340(30) nm excitation filter; 450(20) nm emission filter; 2 sec exposure time at energy set to 2000. 7; Room temperature incubation in the dark. 8; Final fluorescence signal (Read 2) is obtained using the ViewLux plate reader (PerkinElmer) equipped with a 340(30) nm excitation filter; 450(20) nm emission filter; 2 sec exposure time at energy set to 2000.
In general terms: qHTS replaces the single test concentration by a dilution series.
Consider `N#Cc1nc(Nc2cccc(Cl)c2)nc(NC2CCCC2)n1`, for which the Potency is 289 nM (active).
The same measure, in the same setting: with `COc1cccc(Nc2nc(C#N)nc(NC3CCCC3)n2)c1` the figure was 57.6 nM (active); with `N#Cc1nc(Nc2ccc(F)cc2)nc(NC2CCCC2)n1`, 102 nM (active).
Same read-out and setting: the value for `CC(=O)N[C@@H](CC(C)C)C(=O)N[C@@H](CC(C)C)C(=O)N[C@H](C=O)CCCN=C(N)N` was 10.2 nM (active); that for `N#Cc1nc(Nc2cccc(F)c2)nc(NC2CCCC2)n1` was 115 nM (active); that for `CC(C)C[C@H](NC(=O)[C@@H](NC(=O)N[C@@H](Cc1ccccc1)C(=O)O)[C@H]1CCN=C(N)N1)C(=O)N[C@H](C=O)Cc1ccccc1` was 10.2 nM (active).
For the compound `N#Cc1nc(Nc2ccccc2)nc(NC2CCCC2)n1`, the Potency is 81.4 nM (active).
Same read-out and setting: the value for `COc1ccc(Nc2nc(C#N)nc(NC3CCCC3)n2)cc1` was 102 nM (active).
The same measure, in the same setting: with `CC(C)C(NC(=O)C(CCCN=C(N)N)NC(=O)NC(Cc1ccccc1)C(=O)O)C(=O)NC(C=O)CCCN=C(N)N` (stereo not drawn) ({Phe-CO}-Arg-Val-Arg-aldehyde; configuration not given here) the figure was 12.9 nM (active); with `Cc1cccc(Nc2nc(C#N)nc(NC3CCCC3)n2)c1`, 64.7 nM (active); with `CCOc1nc(C#N)nc(N2CCCCC2)n1`, 182 nM (active).
Regarding `O=c1oc(Cl)c(Cl)c2ccccc12`, the “activity, negative = inhibition” value was -8.82%.
For the compound `N#Cc1nc(Nc2cc(F)cc(F)c2)nc(NC2CCCC2)n1`, the Potency was 162 nM (active).
